Compound activity deposited in PubChem by National Center for Advancing Translational Sciences (NCATS).
Shown is part of a subset that was picked to be rich in hits.
ALOX15B inhib – qHTS Assay for Inhibitors of 15-hLO-2 (15-human lipoxygenase 2); Potency, µM (series often up to 57.1 µM), for the others: top-dose activity change, negative = inhibition, hits mostly inhibitors; purified 15hLO-2, xylenol orange hydroperoxide absorbance; actives 0.56% (n = 110,000); Polyunsaturated fatty acid lipoxygenase ALOX15B (Homo sapiens), O15296; further: potency means the concentration at half of the fitted maximal effect; nearly all actives have a fitted effect of over 60% in size
Target sequence (O15296 whole entry, looked up): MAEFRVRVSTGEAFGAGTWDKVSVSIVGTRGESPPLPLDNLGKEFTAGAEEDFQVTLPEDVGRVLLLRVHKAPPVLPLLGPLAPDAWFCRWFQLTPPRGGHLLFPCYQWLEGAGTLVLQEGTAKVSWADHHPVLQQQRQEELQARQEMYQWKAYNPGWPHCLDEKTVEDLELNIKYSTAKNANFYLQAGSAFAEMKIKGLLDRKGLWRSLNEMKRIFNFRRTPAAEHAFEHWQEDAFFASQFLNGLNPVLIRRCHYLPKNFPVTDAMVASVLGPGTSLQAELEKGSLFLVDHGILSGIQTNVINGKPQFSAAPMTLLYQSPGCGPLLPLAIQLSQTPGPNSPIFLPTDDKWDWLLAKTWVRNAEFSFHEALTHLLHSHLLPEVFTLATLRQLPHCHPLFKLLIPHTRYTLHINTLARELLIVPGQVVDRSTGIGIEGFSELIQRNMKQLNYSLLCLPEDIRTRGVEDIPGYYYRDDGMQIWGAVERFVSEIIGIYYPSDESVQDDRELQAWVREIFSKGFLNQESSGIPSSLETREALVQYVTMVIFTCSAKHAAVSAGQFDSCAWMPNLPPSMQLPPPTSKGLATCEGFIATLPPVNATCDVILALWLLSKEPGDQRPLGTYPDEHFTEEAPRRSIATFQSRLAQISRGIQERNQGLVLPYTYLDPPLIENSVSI
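Enzyme 50 nM, AA 45 uM, 25 mM Hepes pH 7.5 + 0.01% Triton X-100; cpd preinc 15 min RT, rxn 90 min RT; stop/detect with 200 uM XO + 300 uM Fe(II) in 50 mM H2SO4, 30 min; A573/A405.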
IMPase Li inh – qHTS Assay for Identifying the Cell-Membrane Permeable IMPase Inhibitors: Potentiation with Lithium. CHO-M1 cells, IP1 TR-FRET (IP-One), carbachol + lithium. Potency, µM (series often up to 59.4 µM), for inactives: at the highest dose activity, negative = IMPase inhibition, hits mostly inhibitors. actives 0.35% (n = 210,000). AID 1457, 2008;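 further: IP1 builds up when IMPase is blocked and the TR-FRET signal falls; potency means the concentration at half of the fitted maximal effect; plate controls were basal vehicle for no effect and high inhibitor control for full effect; nearly all actives have a fitted effect of over 50% in size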
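CHO cells stably expressing M1 receptor (2000/well) were cultured 16–30 h, then exposed to compounds with a small lithium addition for 30 min at 37C. IP1 was measured by TR-FRET competition; AC50 from Hill fits.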
IMPase cell inh – qHTS Assay for Identifying the Cell-Membrane Permeable IMPase Inhibitors; CHO-M1 cells, IP1 accumulation, HTRF TR-FRET ratio; inhibition (IP1 accumulation), % at 46.1 µM; 120,000 tested, under 10 active; AID 901, 2007; active means well fitted curve in the direction sought with a large enough effect in the signal ratio, not every such curve was filed as active; inconclusive means small, poorly fitted or top-dose-only effect, or a change in a side signal; inactive means no such curve, though single readings can be large or run the other way; the % refers to the signal ratio;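 further: cells stimulated with carbachol in lithium chloride buffer; plate controls were DMSO basal wells for no effect and reference inhibitor wells for full effect; higher means more IMPase inhibition seen as more IP1 and lower FRET ratio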
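Carbachol-driven Gq signalling in CHO-M1 cells (2000/well) generates IP1. Compounds that block IMPase raise IP1 and so reduce the FRET signal from Eu-anti-IP1 and d2-IP1 after a 10 min room-temperature lysis.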
12-hLO inh – qHTS Assay for Inhibitors of 12-hLO (12-human lipoxygenase). Polyunsaturated fatty acid lipoxygenase ALOX12 (Homo sapiens), P18054. AID 1452, 2008. actives 0.12% (n = 150,000). Potency, µM (top dose mostly 57.1 µM), inactives show at the top dose activity change, negative = inhibition, usual class: inhibitors. purified 12-hLO, xylenol orange hydroperoxide absorbance; further: potency means the concentration at half of the fitted maximal effect; nearly all actives have a fitted effect of over 55% in size
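Lipoxygenase turnover measured by absorbance at 573 and 405 nm after Fe-XO development. Human 12hLO 150 nM, arachidonate 40 uM, pH 7.0 Hepes buffer with detergent; 15 min compound preincubation, 30 min reaction.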
PNC inhibitor – High Content Assay for Compounds that inhibit the Assembly of the Perinucleolar Compartment | PC3M PTB-GFP, PNC prevalence imaging, 16 h; stronger effect = lower value | activity change (PNC), negative = inhibition, % at 10 µM | actives 3.1% (n = 140,000) | AID 2417, 2010;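 active means readout at or below -70, meaning at least 70% loss of cells showing the perinucleolar compartment, a nuclear body marking cancer cells; inconclusive means readout between -30 and a set limit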;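 further: plate controls were DMSO wells for no effect and camptothecin positive control wells for full effect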
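PC3M cells stably expressing PTB-GFP, 750–1000 cells/well, treated 16 h at 37 °C with compound (23 nl of library stock), in duplicate. After paraformaldehyde fixation and Hoechst stain, imaged at 20x; PNC prevalence scored by image analysis.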
Active calls of the source: *; u = inconclusive; x = no result shown; [ ] = another dose, or the depositor's remark. Unless noted, the call rests on the fitted dose curve; in most records, active means well fitted curve in the direction sought with a large enough effect; inconclusive means small, poorly fitted or top-dose-only effect, or another doubt; inactive means no such curve, though single readings can be large; an effect the other way counts as inactive or inconclusive. Unless noted, on the % scale 0 is the no-effect control and ±100 the full control effect.

SMILES	ALOX15B inhib	IMPase Li inh	IMPase cell inh	12-hLO inh	PNC inhibitor
COc1ccccc1N1CCN(C(CNS(=O)(=O)c2ccccc2)c2cccnc2)CC1 (stereo not given)	9.4%	12.0%[38.3 µM]	-5.5	1.4%	31.5
CC(O)COC(C)(C)C (stereo not given)	1.6%	4.6%	x	-0.4%	x
C[C@@H]1NC(=O)c2cc([N+](=O)[O-])cc(I)c2NCC[C@@H](C(N)=O)NC(=O)[C@H](CC(N)=O)NC1=O	x	-6.2%	x	-9.9%	-103.5*
O=C(/C=C1\NC2(CCCC2)Cc2ccccc21)C(=O)N/N=C/c1ccc(O)c(O)c1	x	29.3%	x	0.891µM*	5.9
C=CCOC(=O)N[C@H](c1ccccc1)C(C(C)=O)C(C)=O	x	13.6%	x	x	x
CCC(C)n1c(=N)c(C(=O)NCc2ccccc2)cc2c(=O)n3cc(C)ccc3nc21 (stereo not given)	x	x	-2.1	x	x
Cn1c(=O)c2c(nc(NCCCCO)n2Cc2ccccc2Cl)n(C)c1=O	x	x	-1.6	x	x
Cc1ccc(Nc2nc(CSc3nnc(-c4ccccc4C)n3C)cs2)cc1	x	x	-0.2	-2.7%	-107.4*
COc1ccc(-c2nc(C)sc2CC(=O)O)cc1OC	x	-4.4%	x	x	x
CC(C)(C)c1ccc(C(=O)Nc2ccc(N3CCOCC3)cc2)cc1	2.5%	22.5%[38.3 µM]	9.7	-8.9%	-28.5
C=CCSC1=N/C(=C\c2cc(OCC)c(OC(C)=O)c([N+](=O)[O-])c2)C(=O)S1	x	-0.4%	x	-21.9%	-116.4*
O=c1n(-c2ccccc2)c(=O)n2n1CCCC2	2.4%[2.29 µM]	-5.3%[38.3 µM]	-8.8	-8.7%	-120.4*
NCCn1c(-c2ccccc2)cc(C(=O)O)c1-c1ccccc1F	x	9.6%	x	3.6%	-81.2*
CCn1ncc(C(=O)Nc2cccc(Cl)c2)c1C	x	-8.2%	x	0.3%	-88.6*
COC(=O)c1cc(CNC(=O)c2cccc(Cl)c2)ccc1OC	x	-4.5%	-5.1	2.1%	-88.9*
COC(=O)C(CC(=O)c1ccc(Cl)cc1)c1ccc(C)cc1 (stereo not given)	x	11.3%	-0.4	-3.2%	-100.0*
CCOc1ccccc1NC(=S)Nc1ncccc1C	x	x	3.3	20µM*	14.1
Cn1cnnc1Sc1nc2c(c(=O)n(C)c(=O)n2C)n1Cc1ccccc1Cl	x	8.3%	10.4	3.8%	-92.5*
CCC1C/C(=C\c2cccnc2)C(=O)/C(=C/c2cccnc2)C1 (stereo not given)	x	9.4%	x	-0.5%	-125.2*
COc1ccc(NC(=O)CSc2nc3ccccc3c3nc4ccccc4n23)cc1	x	-9.8%	x	-0.8%	34.1
N/C(Cc1ccc(Cl)cc1Cl)=N\OC(=O)c1cccs1	3.1%[11.4 µM]	43.2%[38.3 µM]	5.3[1.84 µM]	3.1%	u
CCOC(=O)c1ccc(NCC(O)COc2ccccc2)cc1 (stereo not given)	x	6.7%	5.4	-2.8%	-118.9*
C[C@](O)(c1ccccc1)c1nccc2ccccc12	-0.8%[11.4 µM]	1.9%	x	-9.2%[11.4 µM]	x
CNC(=O)COC(=O)[C@@H](Nc1ccc(S(=O)(=O)N2CCOCC2)cc1[N+](=O)[O-])C(C)C	x	-1.8%	x	-1.6%	-113.4*
COc1ccc(-n2nnnc2SCC(=O)NCc2ccco2)cc1OC	-9.1%	1.7%[38.3 µM]	-9.9	-0.8%	25.4
CC1(C)CC(CC(=O)NNc2nc(-c3ccccc3)cs2)C(=O)O1 (stereo not given)	x	-9.0%	x	-3.5%	-83.6*
